Test system: CLK1
Conditions: concentration: 1 μM, replicates: in singlicate; n = 1
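Also: KINOMEscan kinase panel screen.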

| SMILES | %Inh [%] |
| --- | --- |
| Cl.Cl.NCC(C(=O)Nc1cc(Br)c(-c2ccnc3[nH]ccc23)s1)c1ccccc1 (stereo not shown) [GSK1269851] | 63 |
| Cl.c1ccc(-c2ccc3c(Nc4ccc5[nH]ncc5c4)ccnc3c2)nc1 [GW440137] | 48 |
| NCCCC(NC(=O)c1cc(Br)c(-c2ccnc3[nH]ccc23)s1)c1ccccc1.O=C(O)C(F)(F)F.O=C(O)C(F)(F)F (stereo not shown) [GSK1287544] | 51 |
| Cl.Cl.NCC(NCc1ccc(-c2ccnc3[nH]ccc23)s1)c1ccccc1 (stereo not shown) [GSK1321565] | 89 |
| Cc1ccc(S(=O)(=O)Nc2ccc(Nc3nccc(Nc4cccc5[nH]ncc45)n3)cc2)cc1 [GSK581271] | 85 |
| O=C(Nc1cccc(Oc2ccc3nc(NC(=O)C4CC4)cn3n2)c1)c1ccccc1C(F)(F)F | 26 |
| COc1cccc(NC(=O)NC2CCN(c3ccnc(Nc4cc(OC)c(OC)c(OC)c4)n3)C2)c1 (stereo not shown) [GSK1379763] | 12 |
| Cl.Cl.NCC(NC(=O)c1cc(-c2ccccc2)c(-c2ccnc3[nH]ccc23)s1)c1ccccc1 (stereo not shown) [GSK1321561] | 33 |
| Cc1cccc(NC(=O)Nc2ccc(Oc3ncnc4ccn(C)c34)cc2)c1 | 2 |
| COc1cc(Nc2nccc(-c3c(-c4cccc(NC(=O)c5c(F)cccc5F)c4)nn4ncccc34)n2)cc(OC)c1OC [GSK327238] | 23 |
| COc1cc(Nc2nccc(N3CCC(NC(=O)Nc4cccc(C(C)=O)c4)C3)n2)cc(OC)c1OC (stereo not shown) [GSK1379753] | 16 |
| Cc1ccc(C)c(NC(=O)NC2CCN(c3ccnc(Nc4ccc(F)cc4)n3)C2)c1 (stereo not shown) [GSK1379720] | 23 |
| COc1ccc(CNC(=O)NC2CCN(c3ccnc(Nc4ccc(F)cc4)n3)CC2)cc1 [GSK1379788] | 13 |
| Nc1ncc(-c2cccnc2)c2scc(-c3ccc4c(c3)CCN4C(=O)Cc3ccccc3)c12 [GSK683281] | 36 |
| O=C(Nc1n[nH]c2cc(-c3ccoc3)ccc12)C1CC1 [SB-738481] | 23 |
| O=c1[nH]cc(-c2ccc(N3CCOCC3)cc2)c2sc(-c3cn[nH]c3)cc12 [GSK2276055] | 90 |
| Nc1n[nH]c2cnc(-c3ccccc3)cc12 [SB-642124] | 69 |
| O=C(Nc1cccc(-c2nn3ccccc3c2-c2ccnc(Nc3cccc(C(F)(F)F)c3)n2)c1)c1c(F)cccc1F [GSK292658] | 23 |
| CN(c1ccc(NC(=O)Nc2cc(C(F)(F)F)ccc2F)cc1)c1ccnc(Nc2ccc(S(N)(=O)=O)cc2)n1 [GW809893] | 47 |

| SMILES | %Inh [%] |
| --- | --- |
| CNC(=O)c1ccccc1Nc1nc(Nc2ccc(N3CCOCC3)cc2)ncc1Cl.Cl [GSK1576028] | 99.5 |
| COC(=O)Nc1nc2ccc(Oc3ccc(NC(=O)Nc4cc(C(F)(F)F)ccc4F)cc3)cc2n1C.Cl [GW692089] | 7 |
| COc1cc2c(cc1OCCN1CCNCC1)ncc1c3ccc(C#N)cc3[nH]c21 | 95.7 |
| O=C(NC1CCN(c2ccnc(Nc3ccc(F)cc3)n2)C1)c1cc2ccccc2s1 (stereo not shown) [GSK1379716] | 29 |
| Oc1cc(Nc2ccnc3cc(I)ccc23)ccc1F [GW552771] | 8 |
| CCn1c(-c2nonc2N)nc2c(C#CC(C)(C)O)ncc(OCCCCN)c21.O=C(O)C(F)(F)F.O=C(O)C(F)(F)F [GSK507274] | 21 |
| CC(=O)Nc1nc2cnc(Nc3cc(NC(=O)c4cccc(C5(C#N)CC5)c4Cl)ccc3C)nc2s1 | 0 |
| O=C(Nc1ccccc1F)NC1CCN(c2ccnc(Nc3ccc(F)cc3)n2)CC1 [GSK1379800] | 9 |
| O=C(Nc1n[nH]c2nc(-c3ccc(O)cc3)ccc12)C1CC1 [SB-710363] | 15 |
| c1ccc(Oc2ccc(Nc3ccnc4cc(-c5ccc(CNCCN6CCOCC6)o5)ccc34)cc2)nc1 [GW567145] | 17 |
| COc1cccc(C(=O)Nc2cccc(Oc3ccc4nc(NC(=O)C5CC5)cn4n3)c2)c1 | 30 |
| Cc1occc1-c1ncc(OC[C@@H](N)Cc2c[nH]c3ccccc23)cc1-c1ccc2[nH]nc(C)c2c1.O=C(O)C(F)(F)F [GSK682037] | 32 |
| COCCOCCOc1cc2ncc3c4ccc(C#N)cc4[nH]c3c2cc1OC | 84 |
| Cn1cc(-c2ccc3c(c2)CCN3C(=O)Cc2cccc(Cl)c2)c2c(N)ncnc21 [GSK2606590] | 30 |
| O=C(Nc1cccc(-c2nn3ncccc3c2-c2ccnc(Nc3ccccc3)n2)c1)c1c(F)cccc1F [GSK198271] | 27 |
| CN(C)Cc1ccc(-c2ccc3c(Nc4ccc(Oc5ccccn5)cc4)ccnc3c2)o1 [GW567148] | 0 |
| C[C@@H](Oc1cc(-n2cnc3cc(-c4ccnc(NCCS(C)(=O)=O)c4)ccc32)sc1C(N)=O)c1ccccc1Cl [GSK907232] | 67 |
| O=C(O)C(F)(F)F.O=C(O)C(F)(F)F.O=c1[nH]ccc2nc(N[C@@H]3CCCNC3)nc(Nc3ccc(S(=O)(=O)N4CCOCC4)cc3)c12 [GSK2177277] | 76 |

Source: PMC5540273 (PLoS ONE, 2017)
